# Results taken from PubChem BioAssay AID504766 (The Scripps Research Institute Molecular Screening Center, 2011).
# About 3,400 (1%) of roughly 340,000 compounds were called active. For the sample, actives were picked, then their nearest neighbours and some compounds at random. A number with no mark means an inactive call.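 The calls were made as follows: active = inhibition above the mean over all tested compounds plus 3 SD (cut at about 4.2% in these data); inactive = the rest.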
# Target: Nuclear receptor subfamily 0 group B member 1 (Homo sapiens) (UniProt P51843)
# Assay: DAX1 (NR0B1) inhibitors, primary screen, cell-based, HEK293, Gal4-DAX1, luciferase luminescence (AID 504766);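 also: 0% = DAX1-transfected cells with DMSO and 100% = empty-vector control cells with DMSO; inhibition shows as a rise in luminescence from relieved DAX1 repression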
# Settings: HEK293 Gal4-DAX1 luciferase reporter, at 6.75 µM, stronger effect = higher value
# Chain of Nuclear receptor subfamily 0 group B member 1 (Homo sapiens) (P51843 207-470 limits assumed): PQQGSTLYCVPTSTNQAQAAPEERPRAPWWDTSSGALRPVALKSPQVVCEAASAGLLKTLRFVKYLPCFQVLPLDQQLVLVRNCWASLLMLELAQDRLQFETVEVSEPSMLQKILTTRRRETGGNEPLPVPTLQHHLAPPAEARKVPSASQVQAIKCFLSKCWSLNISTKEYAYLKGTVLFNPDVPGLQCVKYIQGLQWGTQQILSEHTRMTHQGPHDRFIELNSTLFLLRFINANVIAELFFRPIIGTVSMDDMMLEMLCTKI
row,SMILES,inhibition
1,Cc1cc2[nH]ncc2cc1NC(=S)NC(=O)c1ccccc1,5.71% (active)
2,O=C(CSc1nnc(SCc2ccc(F)cc2)s1)Nc1ccc(C(=O)O)cc1,-0.63%
3,O=C(Nc1ccc2nccnc2c1)c1ccco1,5.48% (active)
4,O=C(C[C@H]1C[C@H]2c3cc(NS(=O)(=O)c4ccc(F)cc4)ccc3O[C@H]2[C@H](CO)O1)NCc1cc(F)ccc1F,-0.52%
5,C=CCN1CCN(c2ccncc2S(=O)(=O)N2CCN(C)CC2)CC1,1.7%
6,O=C(NCCCn1ccnc1)c1cc(Br)c(Br)s1,2.56%
7,O=C(CC(c1ccccc1)c1ccccc1)NCC(O)c1ccc([N+](=O)[O-])cc1 (stereo unspecified),0.2%
8,CCn1c(SCC(=O)Nc2ccc3c(c2)OCCO3)nnc1-c1ccncc1,6.79% (active)
9,CCC(=O)N1c2ccccc2NC2=C(C(=O)CCC2)C1c1ccco1 (stereo unspecified),-0.14%
10,COc1ccc(/C=C(/NC(=O)c2ccco2)C(=O)Nc2ccc(C(C)=O)cc2)cc1,4.81% (active)
11,CC(C#N)(NC(=O)CN1CCN(S(=O)(=O)c2cc(C(F)(F)F)ccc2Cl)CC1)C1CC1 (stereo unspecified),4.49% (active)
12,O=C1NC(Cc2ccccc2)c2nc3ccc(Br)cc3c(=O)n2-c2cc3ccccc3cc21 (stereo unspecified),0.19%
13,CCOC(=O)C=Cc1ccc(C(=O)OCC)[nH]1,-1.29%
14,c1ccc2cc(OCCN3CCCC3)ccc2c1,0.12%
15,CC1(C)C2CCC1(C)C(OC(=O)c1ccc(O)cc1)C2 (stereo unspecified),4.45% (active)
16,CC(=O)c1ccc(NC(=O)CSC(=S)N2CCCC2)cc1,-0.17%
17,N#CCCC(C#N)(c1cccnc1)N1CCOCC1 (stereo unspecified),-0.32%
18,Cc1snc(SCc2c(F)cccc2Cl)c1C#N,-1.64%
19,CC(=O)c1ccc(OCC(=O)N(C)C2CCS(=O)(=O)C2)cc1 (stereo unspecified),-0.31%
20,C#Cc1cc(N2CCN(C(=O)c3ccoc3)CC2)n2nc(-c3cccc(Cl)c3)cc2n1,-0.19%
21,Cc1ccccc1C#CC1=CC(=O)CC(C)(C)C1,-0.14%
22,O=C1c2ccccc2C(=O)c2c1cccc2N1CCN(Cc2ccccc2)CC1,4.26% (active)
23,N#Cc1ccccc1NC(=O)c1ccc2c(c1)OCO2,2.82%

row,SMILES,inhibition
1,O=C(Nc1ncccc1O)c1ccc(S(=O)(=O)N2CCCCCC2)cc1,1.6%
2,CC(=O)Nc1cccc(C(=O)OCN2C(=O)c3ccccc3C2=O)c1,0.92%
3,CCN(CC)C(=O)C1=C(C)N(Cc2ccc(F)cc2)C(=O)C(CC(=O)NCc2cccc3ccccc23)C1 (stereo unspecified),-0.64%
4,CCCCCCC(=O)Nc1nc(C)c(-c2csc(Nc3cccc(OC)c3)n2)s1,1.39%
5,Fc1ccccc1/C=N/Nc1cc(N2CCCCC2)ncn1,9.97% (active)
6,Cc1onc(-c2ccccc2)c1-c1nnc(COC(=O)c2ccc(N(C)C)cc2)o1,-0.6%
7,CCC(C)(C)NC(=O)C(c1ccc(O)cc1)N(C(=O)Cn1nnc2ccccc21)c1ccc(NC(C)=O)cc1 (stereo unspecified),0.14%
8,COc1ccc(CCNC(=O)CN(c2ccccc2)S(=O)(=O)c2ccccc2)cc1,-1.2%
9,CC(C)(C)NC(=O)C(=O)NN=C1CCCCCCC1,6.84% (active)
10,COc1cc2c(cc1OC)C(=O)NCC(C)(C)O2,4.35% (active)
11,O=C(c1cc(S(=O)(=O)N2CCOCC2)ccc1Cl)N1CCOCC1,0.61%
12,C(=N\Nc1ccc2ccccc2n1)/c1ccc2c(c1)OCO2,-2.05%
13,COc1ccc(C(=O)NC2=NCCS2)c(OC)c1,0.9%
14,c1ccc(-c2cc(-c3ccccc3)[nH]n2)cc1,5.19% (active)
15,COc1cccc(/C=C2\SC(=S)N(CCCC(=O)N3CCOCC3)C2=O)c1,-0.53%
16,CC1(C)CN(Cc2cccnc2)C(=O)[C@H]1CC(=O)Nc1ccc(Br)cc1,-0.18%
17,COC(=O)c1c(NC(=O)CN(c2ccc(C)c(C)c2)S(C)(=O)=O)sc2c1CCCC2,0.52%
18,CCc1cccc(CC)c1N1C(=O)CC(Sc2ccccc2N)C1=O (stereo unspecified),2.47%
19,Cc1csc(=O)n1CCC(=O)OCC(=O)Nc1ccc(N2CCOCC2)cc1,0.99%
20,NC(=S)NN=Cc1ccc(OC(=O)COc2cc(Cl)c(Cl)cc2Cl)cn1,-2.71%
21,CC(C)CC1C(=O)N(Cc2cn(CC3CCCCC3)nn2)CCS(=O)(=O)N1Cc1ccc(-c2ccc(Cl)cc2)cc1 (stereo unspecified),0.42%
22,COc1ccc(N2CCN(C(=O)C3CCN(C(=O)c4ccccc4Cl)CC3)CC2)cc1,-0.89%
23,CSc1nnnn1-c1c(C)cc(C)cc1C,5.68% (active)

row,SMILES,inhibition
1,COc1ccc2nc(-c3ccccn3)ccc2c1,-0.26%
2,C=CCn1nc(C(=O)OCC)cc1-c1sc(NC(=O)c2ccccc2)nc1C,-1.54%
3,O=C(CSC(=S)N1CCOCC1)c1ccccc1,-3.24%
4,NC(=O)c1c(NC(=O)c2ccccc2)sc2c1CCCC2,4.41% (active)
5,COc1ccc(NC(=O)CN2C(=O)NC(C)(c3ccccc3)C2=O)cn1 (stereo unspecified),1.1%
6,O=C(CN1C(=O)NC2(CCCC2)C1=O)NCC1CCCO1 (stereo unspecified),10.2% (active)
7,c1c2c(cc3sc(N4CCCCC4)nc13)OCCO2,-5.28%
8,C[C@@H]1CN([C@@H](C)CO)C(=O)CCCn2cc(nn2)CO[C@H]1CN(C)S(=O)(=O)c1ccc(-n2cccn2)cc1,1.04%
9,Cc1ccc(N2CC(C(=O)Nc3ccc(S(=O)(=O)N4CCCC4)cc3)CC2=O)cc1C (stereo unspecified),-0.34%
10,Cc1cc(C)cc(C(=O)NC(=S)Nc2ccc3[nH]c(=O)[nH]c3c2)c1,-1.15%
11,S=C1NC(c2ccccc2)=NCN1c1ccc(Br)cc1,-1.46%
12,CCOC(=O)c1cc(-c2sc(NC(=O)c3ccccc3)nc2C)n(Cc2ccccc2)n1,-1.03%
13,COc1ccc(NC(=O)C(C)SCc2ccccc2)cc1 (stereo unspecified),6.52% (active)
14,COCCCN1C(=O)C(CC(=O)NCc2cccs2)CC(C(=O)N2CCOCC2)=C1C (stereo unspecified),1.28%
15,COc1ccc2c(CC(=O)OCC(=O)Nc3ccccc3[N+](=O)[O-])coc2c1,0.79%
16,COCOCCn1cc(CN2CCS(=O)(=O)N(Cc3ccc(-c4ccccc4)cc3)C(CC(C)C)C2=O)nn1 (stereo unspecified),-1.62%
17,O=C(Cn1c(=S)nc2ccccn21)N1CCc2ccccc2C1,1.21%
18,C[C@H](CO)N1C[C@H](C)[C@@H](CN(C)C(=O)c2cccc(F)c2)Oc2cc(-c3cncnc3)ccc2S1(=O)=O,1.05%
19,COc1ccc(OCc2n[nH]c(=S)n2N)cc1,0.95%
20,CCc1cc(-c2nnn(CCC3COCCO3)c2CC)ccc1-c1cn(Cc2ccc3ccccc3c2)nn1 (stereo unspecified),-3.79%
21,CN(C)/C=C(/C(=O)c1ccccc1Cl)S(C)(=O)=O,-0.35%
22,CC(NC(=O)c1cc(=O)[nH]c2ccccc12)c1ccc(F)cc1F (stereo unspecified),0.16%
23,N#Cc1c(C(F)(F)F)cc(-c2ccc(Cl)cc2)nc1SCC(=O)O,4.58% (active)

row,SMILES,inhibition
1,O=C(Nc1cccc(F)c1)N1C2CCC1CC(O)(c1cccnc1)C2 (stereo unspecified),0.14%
2,O=C(CN1C(=O)NC2(CCCCCC2)C1=O)NC1CC1,-0.19%
3,CC1(c2cccc(Br)c2)NC(=O)N(CC(=O)NCCC2=CCCCC2)C1=O (stereo unspecified),1.45%
4,CCCCOC(=O)Nc1nnc(CC(=O)NCc2ccccc2)s1,-0.2%
5,Cc1ccc(-c2ccc(CN3C(C(C)C)C(=O)N(Cc4cn(CCC5OCCCO5)nn4)CCS3(=O)=O)cc2)cc1 (stereo unspecified),-0.79%
6,c1ccc(Cn2nnc3c(NCC4CC4)ncnc32)cc1,1.59%
7,C[C@H]1CN([C@@H](C)CO)C(=O)c2cc(Br)cnc2O[C@H]1CN(C)S(=O)(=O)c1cccs1,0.93%
8,Cc1ccc(Cc2c(-c3ccc(C)cc3)nc3c4ccccc4ccn23)cc1,0.53%
9,CCOc1ccc(S(=O)(=O)NCCC(=O)NNC(=O)c2ccc(F)cc2)cc1,1.04%
10,Brc1ccccc1C1N=C(c2ccccc2)NO1 (stereo unspecified),1.91%
11,CCN1CCCC1CNC(=O)c1ccc2c(c1)NC(=O)/C(=C\c1ccccc1F)S2 (stereo unspecified),1.21%
12,O=C(CCC(=O)c1cccs1)Nc1nc2ccccc2s1,0.63%
13,COc1ccc(C=C2CCC3C(CCCC34OCCO4)C2=O)cc1 (stereo unspecified),1.37%
14,Cc1noc(C)c1S(=O)(=O)N(C)C[C@H]1OCCCC[C@@H](C)Oc2ccc(NC(=O)CCCN(C)C)cc2C(=O)N([C@H](C)CO)C[C@@H]1C,0.48%
15,Cc1ccc(NC(=O)Cn2sc3ccccc3c2=O)cc1,2.09%
16,COc1ccc(NC(=S)NCC2CCN(c3ccc(OC)cc3)C2)cc1 (stereo unspecified),0.86%
17,Cc1nnc(SCC(=O)NC(=O)NC2CCCC2)n1N,-0.17%
18,COc1ccc(N2CCN(C(=O)C3CCN(S(=O)(=O)c4ccc(C)cc4)CC3)CC2)cc1,7.45% (active)
19,N#CCSc1ccccc1NC(=O)CN1C(=O)NC(CCc2ccccc2)C1=O (stereo unspecified),2.57%
20,C#CCN(C[C@@H]1[C@@H](OC(=O)NC2CC2)[C@@H](OC(=O)NC2CC2)Cn2c(=O)ccc(=O)n21)S(=O)(=O)c1ccc(C)cc1,-0.06%
21,O=C(C1CCC1)N1CCN(c2ccccc2)CC1,0.59%
22,Cc1nc(-c2nnc(SCC(=O)Nc3cc(C(F)(F)F)cc(C(F)(F)F)c3)n2C)cs1,6.44% (active)
